Assay results published in PubChem BioAssay (NCI).
Compounds without any hit were thinned out: in the full panel of roughly 83,000, 20% have a hit.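 Note: values are percent growth. 100 is the growth of untreated cells, values between 100 and 0 indicate rising inhibition; between -100 and 0 indicates cell death.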 A number with no mark means an inactive call. Activity calls are given as the source filed them. How the source made its calls: active means growth percent below 10; inactive means the rest.

Columns and labels:
Assay in all cases: NCI-60 one-dose screen, 48 h (100 = growth as untreated, 0 = no growth, -100 = all killed)
K-562 leukemia = conditions: 10 µM unless noted
MALME-3M melanoma = conditions: 10 µM unless noted
MDA-MB-231 breast = conditions: 10 µM unless noted
RXF 393 renal = conditions: 10 µM unless noted
SF-268 CNS = conditions: 10 µM unless noted
SF-295 CNS = conditions: 10 µM unless noted
SF-539 CNS = conditions: 10 µM unless noted
UACC-257 melanoma = conditions: 10 µM unless noted
M14 melanoma = conditions: 10 µM unless noted
HCT-15 colon = conditions: 10 µM unless noted
HT29 colon = conditions: 10 µM unless noted
SNB-75 CNS = conditions: 10 µM unless noted
SNB-19 CNS = conditions: 10 µM unless noted
U251 CNS = conditions: 10 µM unless noted
PC-3 prostate = conditions: 10 µM unless noted
SK-MEL-5 melanoma = conditions: 10 µM unless noted
UACC-62 melanoma = conditions: 10 µM unless noted
SK-MEL-28 melanoma = conditions: 10 µM
SK-MEL-2 melanoma = conditions: 10 µM unless noted
LOX IMVI melanoma = conditions: 10 µM unless noted

SMILES	growth (K-562 leukemia)	growth (MALME-3M melanoma)	growth (MDA-MB-231 breast)	growth (RXF 393 renal)	growth (SF-268 CNS)	growth (SF-295 CNS)	growth (SF-539 CNS)	growth (UACC-257 melanoma)	growth (M14 melanoma)	growth (HCT-15 colon)	growth (HT29 colon)	growth (SNB-75 CNS)	growth (SNB-19 CNS)	growth (U251 CNS)	growth (PC-3 prostate)	growth (SK-MEL-5 melanoma)	growth (UACC-62 melanoma)	growth (SK-MEL-28 melanoma)	growth (SK-MEL-2 melanoma)	growth (LOX IMVI melanoma)
COc1ccc2oc(=O)cc(Cn3cc(Cn4cnc5c4c(=O)n(C)c(=O)n5C)nn3)c2c1	103%	91.5%	98%	120%	100%	102%	94%	98%	100%	105%	99%	93.8%	99.5%	101%	102%	98.9%	91.7%	105%	106%	
COc1ccc(C2C3=C(COC3=O)N(CCO)c3cc4c(cc32)CCC4)cc1 (stereo not drawn)	24%	64.7%	70.9%	30.5%	74.5%	16.3%	57.2%	57.1%	38%	37.3%	15.4%	42.4%	62.2%	42%	54.6%	35.7%	48.3%		77.9%	51%
COc1ccc(OC)c(NC(=O)/C(C#N)=C/c2ccco2)c1	88.5%	80.3%	85.1%	113%	105%	98%	94.7%	90.7%	99.2%	91.2%	91.8%	82.2%	93.8%	94.2%	89.7%	102%	86.5%		87.1%	98.2%
Cn1c(/C=C(\C#N)c2cccc(C(F)(F)F)c2)nc2c(N3CCOCC3)nc(Cl)nc21	-12.2% (active)	-21.8% (active)	-70.1% (active)	-92.2% (active)	-50.8% (active)	85.1%	-79.9% (active)	-64.5% (active)	-77.3% (active)	-37.3% (active)	-41.5% (active)	-22.7% (active)	56.3%	2.31% (active)	-42.6% (active)	9.34% (active)	-81.1% (active)		-21.2% (active)	-87.9% (active)
O=C(Nc1ccccc1O)c1ccc(Oc2cccc(C(=O)Nc3ccccc3O)c2)cc1	-29.1% (active)	13.6%	32%	26.6%	0.105% (active)	-28.5% (active)	7.4% (active)	10.4%	-44.5% (active)	32.2%	77.7%	31.1%	21.7%	11.8%	32.6%	10.9%	-33% (active)	32.6%	28.4%	
COc1cccc2c(=O)c3c(sc12)c(NCCCNCCO)nc1ccccc13	-46.9% (active)	81.2%	23.9%	44.5%	48.2%	73%	64.9%	84.5%	41.9%	25.6%	-43.8% (active)	17.2%	63.6%	14.4%	45%	72.6%	77.4%	81.9%	94.1%	37.2%
O=S1(=O)N(Cc2ccccc2)[C@@H](Cc2ccccc2)[C@H](O)[C@H](O)[C@H](Cc2ccccc2)N1Cc1ccccc1	3.12% (active)	-14.2% (active)	-7.98% (active)	-40.8% (active)	25.3%	-11.2% (active)	-5.16% (active)	-22.1% (active)	-2.4% (active)	3.16% (active)	6.95% (active)	13.3%	17%	4.33% (active)	4.89% (active)	-1.02% (active)	5.81% (active)		-5.68% (active)	-11.3% (active)
CCCCCCn1c(=N)n(CC(O)COc2cccc(C)c2)c2ccccc21 (stereo not drawn)	-2.58% (active)	-90.9% (active)	-70.7% (active)	-95.1% (active)	-14.2% (active)	-85.7% (active)	-86.4% (active)	-87.8% (active)	-75.2% (active)	-18.8% (active)	-46.2% (active)	-92.1% (active)	12.6%	-75.7% (active)	-11% (active)	-98.7% (active)	-72.4% (active)		-79.7% (active)	-86.3% (active)
COc1ccc2sc3c(NCCCN)nc4ccccc4c3c(=O)c2c1	-56.9% (active)	94.2%	25.3%	49.5%	57.6%	94.5%	74.1%	95.7%	18.9%	-49% (active)	-47.8% (active)	48.3%	69.6%	-58.1% (active)	48.8%	84.3%	61%		96.2%	-87.2% (active)
COc1ccc(/C=C/C(=O)c2ccc(Nc3nc(NCCO)nc(Nc4ccc(Cl)cc4)n3)cc2)cc1	62.3%	97.2%	70%	66.3%	65.7%	93.6%	74.9%	100%	67.9%	38.2%	40%	61.2%	85%	53.4%	50.6%	66.9%	69.7%	79.2%	98.1%	
O=S1(=O)CCN(Cc2ccccc2)CC1	101%	112%	105%	121%	92.2%	97%	95.6%	105%	90.3%	92.8%	103%	111%	92%	104%	101%	96.5%	106%		119%	98.3%
COc1ccccc1N1C(=N)S/C(=C\c2ccc(OCc3ccccc3F)cc2)C1=O	62.2%	118%	51.4%	65.8%	82%	95.1%	106%	90.9%	70.7%	81.3%	108%	76%	90.9%	78.9%	66.9%	92.5%	63.7%	95%	82.7%	
O=C1CCC(N2C(=O)c3cccc(NCCCCCCOc4ccc(Nc5nccc(Nc6ccccc6)n5)cc4)c3C2=O)C(=O)N1 (stereo not drawn)	46.8%	76.7%	86.6%	94.7%	88.7%	73.3%	89.1%	73.1%	88.1%	86.7%	88.1%	89%	86.3%	83.3%	73.4%	7.47% (active)	71.3%		82.5%	88.1%
